The panel holds about 83,000 compounds, 20% with a hit somewhere; the sample as a whole holds those more often.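 Growth was measured after 48 h exposure to one concentration of compound in 96-well plates. Values under 10 count as active.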 A number with no mark means an inactive call. Calls of active or inactive are those of the source.
System: RPMI-8226 leukemia
Test: NCI-60 one-dose screen, 48 h (100 = growth as untreated, 0 = no growth, -100 = all killed)
Settings: 10 µM unless noted
Description: Growth inhibition of the RPMI-8226 human tumor cell line is measured as a screen for anti-cancer activity. Cells are grown in 96 well plates and exposed to the test compound for 48 hours. Compounds are tested at a single concentration, which is 10^-5 M for most compounds. The reported endpoint is percent growth (GI% or GIPRCNT), where numbers from 0 - 100% represent growth inhibition, and numbers from -100% - 0 represent cell death. For example, a value of 40 represents 60% growth inhibition. A value of 0 means no net growth occurred over the course of the experiment. A value of -40 indicates 40% of cells at the beginning of the experiment died by the end of the experiment. A value of -100 means all cells are dead at the end of the experiment.
NCI-60 Human Tumor Cell Lines Screen was performed using the standard one-dose NCI protocol, which is described in more detail at https://dtp.cancer.gov/discovery_development/nci-60/default.htm.
Compounds with GIPRCNT values below 10 were considered active. Activity score was based on GIPRCNT using the following formula: […]
Score is 0 for GIPRCNT values of 100 or above, 50 for GIPRCNT values of 0, and 100 for GIPRCNT values of -100.

SMILES | growth
C=C(C)[C@@H]1CC[C@]2(CO)CC[C@]3(C)[C@H](CC[C@@H]4[C@@]5(C)CC[C@H](O)C(C)(C)[C@@H]5CC[C@]43C)[C@@H]12 | 41.2%
CC(=O)NC(CCc1ccc(Cl)c(Cl)c1)c1cccc(O)c(=O)c1 (stereo not given) | 13.9%
COc1ccc(/C=N/NC(=O)COCC(=O)N/N=C/c2ccc(OC)cc2)cc1 | 101%
CS(=O)(=O)c1ccc(/C=C\C(=O)O)cc1 | 98.8%
Clc1cccc(Cl)c1CSc1nc2ccccc2n2cccc12 | 96.1%
CC(c1ccccc1)N1C(=O)CSC1=S (stereo not given) | 16.9%
C=CCN1CCCC1=O | 96.6%
Cc1cc2c(C(C)C)c(O)c(O)c(C=Nc3ccccc3[N+](=O)[O-])c2c(O)c1-c1c(C)cc2c(C(C)C)c(O)c(O)c(C=Nc3ccccc3[N+](=O)[O-])c2c1O | 61.5%
N#Cc1ccc2nc[nH]c2c1 | 108%
CC(C)Sc1ncnc2nc[nH]c12 | 118%
CSc1nsc(N)n1 | 114%
O=c1[nH]c(=O)c2cc(Cl)cc(Cl)c2[nH]1 | 104%
CCOc1ccc(NC(=S)N2CCC(CCCC3CCN(C(=S)Nc4ccc(OCC)cc4)CC3)CC2)cc1 | 65.8%
C=CC1=NC(C)(C)CC(C)O1 (stereo not given) | 105%
COC1OC(CO)C(OC)C(O)C1O (stereo not given) | 101%
Cc1ccc(S(=O)(=O)Oc2ccc3sc4c(CO)ccc(NCCN(C)C)c4c(=O)c3c2)cc1 | -43.4% [100 µM] (active)
CCN(C(=O)Nc1ccccc1Cl)c1ccccc1 | 107%
CCOC(=O)/C(O)=C(\C=N\C(=S)Nc1ccc(Cl)c(Cl)c1)C(=O)OCC | 80.1%
CCN(C(C)=O)c1ccc([N+](=O)[O-])cc1 | 93.9%
CSc1nc2[nH]ncc2c(=O)[nH]1 | 119%

SMILES | growth
CCOC(=O)CO | 110%
CC(=O)O[C@H]1CC[C@]2(C)C3=C(C(=O)C[C@H]2C1(C)C)[C@]1(C)CC[C@H]([C@H](C)CCC(=O)O)[C@@]1(C)CC3=O | 101%
CCCC1OC(c2ccco2)OCC1CC (stereo not given) | 94.8%
O=C(Nc1ccccc1)c1ccco1 | 105%
Cn1c(=O)[nH]c2ccccc2c1=O | 112%
CCOc1ccc(C(=O)O)cc1 | 103%
CC(=O)NNC(=S)N/C=C/c1c(C)ccc([N+](=O)[O-])c1[N+](=O)[O-] | 103%
COc1ccc(Br)c(C=O)c1 | 22.2%
C#CCSc1nnnn1-c1ccccc1 | 72.4%
COc1cccc(N=CNc2cccc(OC)c2)c1 | 92%
COc1ccc(-c2csc(NC(=O)Nc3nc(-c4ccc(OC)cc4)cs3)n2)cc1 | 69.5%
COC(=O)C1=C(C)C(=O)CC1 | 110%
Cc1ccccc1NC(=O)Oc1ccc(Cl)cc1C(=O)c1ccccc1 | 85.6%
CCCCCCCCCCCCCCCCOc1ccccc1NC(=O)CC(C)=O | 64%
COc1ccc(C(=O)/C(=N/Nc2ccccc2)c2ccc(OC)cc2)cc1 | 92.9%
CC(=O)C1C(=O)C(=O)N(c2ccc(Cl)c(Cl)c2)C1=O (stereo not given) | 107%
CC1=CC(=Nc2ccc(N(C)C)cc2)C=C(C)C1=O | 39.7%
CC(=O)OCC1CCC(COC(C)=O)CC1 (stereo not given) | 103%
COC(=O)c1cccc([N+](=O)[O-])c1 | 102%
COc1cccc2c1Cc1ccccc1-2 | 99.8%

From PubChem BioAssay (NCI)
